Test results as given in PubChem BioAssay (EPA / NIEHS).
Results filed as inconclusive are left out. The source made the active and inactive calls. Rule for the calls, unless noted: active = hit-call score of the fitted dose curve at least 0.9, where 1 is the maximum; inactive = score below 0.9.

Key:
[1] = CCTE_Mundy_HCI_Cortical_NOG_NeuriteLength: CCTE's Neurite Outgrowth Assay in rat cortical cells for Neurite Length, Mundy Lab (AID 2284213);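 note: neurites imaged about 48 to 50 h after chemical exposure began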
How it was run: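 First, rat primary cortical cells were plated and, 2 h later, given test chemical as a 1/10 dilution. Finally, βIII-tubulin immunostaining enabled automated imaging of neurite length.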

[2] = CCTE_Mundy_HCI_Cortical_Synap_Neur_Matur_NeuriteLength: CCTE's Synaptogenesis and Neurite Maturation Assay in rat cortical cells for Neurite Length, Mundy Lab (AID 2284214)
How it was run: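 DMSO-normalised neurite length, from high-content imaging of anti-MAP2-stained rat cortical cells fixed at DIV 12. Glia were suppressed with AraC (DIV 5) before chemical exposure from DIV 7.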

[3] = CCTE_Mundy_HCI_Cortical_Synap_Neur_Matur_NeuriteSpotCountPerNeuron: CCTE's Synaptogenesis and Neurite Maturation Assay in rat cortical cells for Neurite Spot Count per Neuron Count, Mundy Lab (AID 2284215)
How it was run: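 Rat primary cortical cells received AraC at DIV 5, then chemicals with a media change at DIV 7, and were fixed at DIV 12. Synaptophysin puncta on MAP2-stained neurites per neuron were counted by high-content imaging, fitted relative to DMSO.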

[4] = CCTE_Mundy_HCI_Cortical_Synap_Neur_Matur_SynapseCount: CCTE's Synaptogenesis and Neurite Maturation Assay in rat cortical cells for Synapse Count, Mundy Lab (AID 2284218)
How it was run: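 Endpoint: synapses/neuron by HCI (synaptophysin puncta on MAP2-labelled neurites, Hoechst nuclei). Rat primary cortical cells, AraC DIV 5, dosed DIV 7, fixed DIV 12; DMSO negative control.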

[5] = CCTE_Mundy_HCI_Cortical_Synap_Neur_Matur_NeuriteCount: CCTE's Synaptogenesis and Neurite Maturation Assay in rat cortical cells for Neurite Count, Mundy Lab (AID 2284222);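 note: exposure from day 7 to day 12 in vitro with readout at day 12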
How it was run: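 Rat primary cortical cells; AraC added at DIV 5, chemicals dosed with media change at DIV 7 through DIV 12. MAP2/synaptophysin/Hoechst immunostaining, high-content imaging of neurite number; fitted relative to DMSO.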

[6] = CCTE_Mundy_HCI_Cortical_Synap_Neur_Matur_CellBodySpotCount: CCTE's Synaptogenesis and Neurite Maturation Assay in rat cortical cells for Cell Body Spot Count, Mundy Lab (AID 2284223)
How it was run: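 Rat primary cortical cultures received AraC at DIV 5 to arrest glia, were dosed with chemical at DIV 7 with media change, and were fixed at DIV 12 (288.33 h). Synaptophysin puncta on MAP2-positive cell bodies per neuron were counted by high-content imaging versus DMSO.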

[7] = UKN2_HCS_IMR90_cell_viability: Viability Assessment in the University of Konstanz (UKN) Leist Lab Neural Crest Cell Migration Assay in human induced IMR90 Pluripotent Stem Cells (UKN2) (AID 2284233);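 note: cells exposed to compound for 24 h after a 24 h migration phase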
How it was run: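 Viability read as calcein-AM fluorescence by high-content imaging, Hoechst co-stain, 30 min. Human iPSC (IMR90) neural crest cells had migrated 24 h into stopper-defined gaps before 24 h chemical exposure. Fitted bidirectionally relative to DMSO.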

[8] = CCTE_Mundy_HCI_Cortical_NOG_NeuronCount: CCTE's Neurite Outgrowth Assay in rat cortical cells for Neuron Count, Mundy Lab (AID 2284236; active = hit-call score of the fitted dose curve at least 0.9, where 1 is the maximum;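 note: neurons counted by imaging betaIII-tubulin and Hoechst stained cortical cells; cells exposed to compound for about 48 hours before fixation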)
How it was run: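 Read-out: neuron number by high-content imaging of betaIII-tubulin (Alexa Fluor-488) and Hoechst-labelled rat primary cortical cells.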

[9] = CCTE_Mundy_HCI_Cortical_NOG_BPCount: CCTE's Neurite Outgrowth Assay in rat cortical cells for Branch Point Count, Mundy Lab (AID 2284237);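 note: branch points counted about two days after chemical exposure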
How it was run: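 Measured 50.33 h after dosing, this morphology endpoint uses rat primary cortical cultures labelled for betaIII-tubulin. Branch points are quantified by high-content imaging, with DMSO as negative control and baseline.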

[10] = CCTE_Mundy_HCI_hNP1_Casp3_7: CCTE's Caspase-Glo 3/7 Assay in human neuroprogenitor cells for Apoptosis, Mundy Lab (AID 2284240)
How it was run: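 Luminescent caspase-3/7 readout, 26.5 h post-dose, in human neural progenitor cells from WA09 embryonic stem cells. Cells grew 40–44 h at 37 °C, 5% CO2 before chemical addition. Activity analysed as signal increase over DMSO baseline.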

[11] = IUF_NPC2c_oligodendrocyte_migration_120hr: Leibniz Research Institute for Environmental Medicine (IUF) 120-hour Neural Progenitor Cell Migration Assay for Oligodendrocyte Migration (NPC2c) (AID 2284297);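 note: O4-positive oligodendrocyte migration distance divided by radial glia migration distance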
How it was run: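 Human fetal cortex-derived neural progenitor spheres (0.3 mm) were plated on poly-D-lysine/laminin in N2 differentiation medium and exposed to 7 concentrations for 120 h, with half-medium renewal at day 3. Oligodendrocyte migration distance was normalized to radial glia migration, relative to DMSO.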

[12] = IUF_NPC2a_radial_glia_migration_120hr: Leibniz Research Institute for Environmental Medicine (IUF) 120-hour Neural Progenitor Cell Migration Assay for Radial Glia Migration (NPC2a) (AID 2284298)
How it was run: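 Single 0.3 mm primary human fetal-cortex (GW 16-19) NPC spheres were plated on poly-D-lysine/laminin in N2 differentiation medium and exposed from day 0 for 120 h, half-medium refreshed day 3. Migration distance came from Hoechst nuclei-density imaging, relative to DMSO.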

[13] = IUF_NPC2a_radial_glia_migration_72hr: Leibniz Research Institute for Environmental Medicine (IUF) 72-hour Neural Progenitor Cell Migration Assay for Radial Glia Migration (NPC2a) (AID 2284299)
How it was run: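 Spheres of human primary neural progenitors migrate on poly-D-lysine/laminin under compound exposure at 37C, 5% CO2. The 72 h radial glia migration distance comes from brightfield images, measured manually.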

[14] = IUF_NPC2b_neuronal_migration_120hr: Leibniz Research Institute for Environmental Medicine (IUF) 120-hour Neural Progenitor Cell Migration Assay for Neuron Migration (NPC2b) (AID 2284300)
How it was run: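 Primary human fetal cortex neural progenitor spheres (0.3 mm) plated on poly-D-lysine/laminin in N2 differentiation medium, exposed 120 h with half-medium refresh at day 3. TUBB3-stained neuron distance from sphere core, normalized to radial glia migration, versus DMSO.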

[15] = IUF_NPC3_neuronal_differentiation_120hr: Leibniz Research Institute for Environmental Medicine (IUF) 120-hour Neuronal Differentiation Assay (NPC3) (AID 2284301)
How it was run: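 hNPC spheres, PDL/laminin, DMEM/F12 3:1 + 1% N2, 37C, 5% CO2; 7 concentrations + solvent control, 5 d exposure, half-change day 3. Fix 120 h; TUBB3/Hoechst ICC, CNN neuron calling; % neurons vs nuclei, DMSO-normalized.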

[16] = IUF_NPC4_neurite_length_120hr: Leibniz Research Institute for Environmental Medicine (IUF) 120-hour Neuronal Morphology Assay for Neurite Length (NPC4) (AID 2284302)
How it was run: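 hNPC spheres (0.3 mm, fetal brain GW 16-19) on PDL/laminin, DMEM:F12 3:1 + 1% N2, 37C 5% CO2; 7 concs + solvent control, day 0-5, half medium change d3; fix 120 h, TUBB3 ICC, mean neurite length um vs DMSO.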

[17] = IUF_NPC4_neurite_area_120hr: Leibniz Research Institute for Environmental Medicine (IUF) 120-hour Neuronal Morphology Assay for Neurite Area (NPC4) (AID 2284305; active = hit-call score of the fitted dose curve at least 0.9, where 1 is the maximum)
How it was run: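 hNPC spheres on PDL/laminin, N2 medium, 37C/5% CO2; dosed day 0, half-medium refresh day 3; fixed 120 h; TUBB3/Hoechst ICC, high-content imaging; neurite area = mean pixels per neuron (nuclei excluded); DMSO baseline, max 0.1%.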

[18] = IUF_NPC2-5_cytotoxicity_72hr: Cytotoxicity Assessment at 72 hours in the Leibniz Research Institute for Environmental Medicine (IUF) Neural Progenitor Cell Migration and Differentiation Assay for Cytotoxicity (NPC2-5) (AID 2284306; active = hit-call score of the fitted dose curve at least 0.9, where 1 is the maximum;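 note: LDH release into supernatant measured by resorufin fluorescence marking membrane damage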)
How it was run: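 hNPC spheres (0.3 mm), PDL/laminin, DMEM/F12 3:1 + 1% N2; cpd from d0, 7 concs + SC, DMSO max 0.1%; half-medium refresh d3. Readout: supernatant LDH via resorufin fluorescence (RFU), 72 h; gain-of-signal fit.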

[19] = IUF_NPC2-5_cytotoxicity_120hr: Cytotoxicity Assessment at 120 hours in the Leibniz Research Institute for Environmental Medicine (IUF) Neural Progenitor Cell Migration and Differentiation Assay (NPC2-5) (AID 2284307; active = hit-call score of the fitted dose curve at least 0.9, where 1 is the maximum)
How it was run: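 Human fetal neural progenitor spheres (0.3 mm, GW 16-19 cortex) were plated on poly-D-lysine/laminin in N2 differentiation medium and exposed for 120 h, with half-medium refresh at day 3. LDH release into supernatant was read by resorufin fluorescence.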

[20] = IUF_NPC2-5_cell_number_120hr: Cell Number Assessment at 120 hours in the Leibniz Research Institute for Environmental Medicine (IUF) Neural Progenitor Cell Migration and Differentiation Assay (NPC2-5) (AID 2284308);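 note: count of Hoechst-stained nuclei in migration zone around plated human neural progenitor spheres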
How it was run: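 Primary human fetal neural progenitor spheres (GW 16-19, 0.3 mm) plated on poly-D-lysine/laminin in N2 differentiation medium, exposed from day 0 for 120 h with half-medium refresh at day 3; Hoechst-positive nuclei counted in migration area versus DMSO control.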

[21] = IUF_NPC2-5_viability_120hr: Viability Assessment at 120 hours in the Leibniz Research Institute for Environmental Medicine (IUF) Neural Progenitor Cell Migration and Differentiation Assay (NPC2-5) (AID 2284312)
How it was run: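 Human fetal neural progenitor spheres (0.3 mm) plated on poly-D-lysine/laminin in N2 differentiation medium, exposed 120 h with half-medium refresh at day 3. Viability by alamar blue resazurin fluorescence; 7 concentrations, DMSO max 0.1%.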

[22] = CCTE_Mundy_HCI_iCellGluta_NOG_NeuriteLength: CCTE's Neurite Outgrowth Assay in iCellGluta cells for Neurite Length, Mundy Lab (AID 2284318; active = hit-call score of the fitted dose curve at least 0.9, where 1 is the maximum)
How it was run: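 Automated high-content imaging of betaIII-tubulin (Alexa Fluor-488) and Hoechst-stained cells gave neurite length, normalized to the DMSO baseline.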

[23] = IUF_NPC1_cytotoxicity_72hr: Cytotoxicity Assessment at 72 hours in the Leibniz Research Institute for Environmental Medicine (IUF) Neural Progenitor Cell Proliferation Assay (NPC1) (AID 2284332; active = hit-call score of the fitted dose curve at least 0.9, where 1 is the maximum;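 note: rising LDH signal means more cytotoxicity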)
How it was run: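 Readout is fluorescence from LDH-dependent resazurin conversion, sampled from culture medium after compound contact lasting 72 h. Each well holds one 0.25-0.35 mm human progenitor sphere kept at 37C, 5% CO2 with EGF and FGF.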

[24] = CCTE_Mundy_HCI_iCellGluta_NOG_NeuriteCount: CCTE's Neurite Outgrowth Assay in iCellGluta cells for Neurite Count, Mundy Lab (AID 2284342; active = hit-call score of the fitted dose curve at least 0.9, where 1 is the maximum;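 note: chemical exposure about 48 hours starting 2 hours after plating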)

Measured: AC50

CCOP(=O)(OCC)SCSCC
inactive: [2] | [3] | [4] | [5] | [6] | [7] | [10] | [11] | [12] | [13] | [14] | [15] | [16] | [17] | [18] | [19] | [20] | [21] | [23]
active: [1] 78.3 µM | [8] 89 µM | [9] 84.1 µM | [22] 49.8 µM | [24] 49.8 µM
